Laboratory results from PubChem BioAssay (NCI).
Several values for one entry are separate records, joined by “and”; a condition that tells them apart may be missing. Identical values can stand only once. This is part of a sample that, as a whole, favours compounds with a hit. Of some 79,000 tested, about 15% had one in any assay. Values without a mark were called inactive. Activity calls are given as the source filed them. No stated cut-off is given here; in the data, active means growth inhibition above about 70%; inactive means the rest.

Test: NCI Yeast Anticancer Drug Screen. Data for the cln2 rad14 strain (AID 165);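 further: 0% = growth equal to vehicle treated cultures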
Conditions: S. cerevisiae cln2 rad14 strain, at 50.0 µM (retest, dose inferred, filed as 5.0), active compounds read high
How it was run: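 Test compounds were added to cln2 rad14 yeast cultures; inhibition of growth was then determined by comparison with vehicle treatment.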
Compound NC1=NC2=C(CCCC2)C(c2cccs2)S1 (stereo not drawn) has a growth inhibition of 49%.
CCC(C)(C)NCCCCCNc1cc(OC)cc2cccnc12 gave a growth inhibition of 9%.
For C/C(=N\NC(=S)Nc1ccc([N+](=O)[O-])cc1)c1nc2ncccc2[nH]1, the growth inhibition was 93% (active).
In the case of COC(=O)c1ccc(SCC(=O)c2ccc([N+](=O)[O-])o2)cc1, the growth inhibition is reported as 96% (active).
With CCCCCCCCCCCC(=O)OCCOP(=O)(OCC)OCC the growth inhibition was 97% (active).
For COc1cccc2c1S(=O)(=O)C(c1ccccc1)=CC2=O, the growth inhibition was 98% (active).
For CC(C)(C)c1ccc(-n2c3nc(=O)n(-c4ccccc4C(F)(F)F)c(=O)c-3cc3ccccc32)cc1, the growth inhibition was 97% (active).
Compound CCOC(=O)c1cc(C)ccc1-c1ccc(C)cc1C(=O)OCC has a growth inhibition of 17%.
For NC(=O)C1C(=O)c2cccc3c2C1(Br)C(Br)CCC3 (stereo not drawn), the growth inhibition was 98% (active).
COC(=O)/C(=C/C=C(c1ccccc1)c1ccccc1)N(C(C)=O)C(C)=O gave a growth inhibition of 7%.
With Cc1ccc(C2COc3cc(O)c(O)cc3C2)cc1 (stereo not drawn) the growth inhibition was 99% (active).
Work on COc1cc(C2=NCCO2)cc(OC)c1OC yielded a growth inhibition of -62%.
O=C1c2cccc3cc([N+](=O)[O-])cc(c23)C(=O)N1O gave a growth inhibition of 35%.
Compound CCOc1ccccc1C(=O)Oc1cccc(C)c1 has a growth inhibition of 32%.
With CCNc1cc(N)[n+](CC)c2n[nH]c(/N=C/c3cc(Cl)cc(Cl)c3O)c12 the growth inhibition was 98% (active).
For CC(=O)OC1=Cc2ccccc2C(c2ccccc2)c2ccccc21 (stereo not drawn), the growth inhibition was 37%.
For CCOC(=O)c1[nH]c(Br)c(-c2ccc(OC)c(OC)c2)c1Br, the growth inhibition was 99% (active).
With C#C[C@]1(OC(C)=O)CC[C@H]2[C@@H]3CCC4=CC(=O)CC[C@@H]4[C@H]3CC[C@@]21C the growth inhibition was 22%.
Work on COc1ccc(CC2=CC(=O)C(=O)C=C2C)cc1 yielded a growth inhibition of 4%.
In the case of O=C(O)CCC/C(=N\Nc1ccccc1)C(=O)O, the growth inhibition is reported as 99% (active).
With S=c1[nH]c2ccc(Br)cc2c(=S)n1-c1ccccc1 the growth inhibition was 4%.
For CC1(C)OC2C(COC(c3ccccc3)(c3ccccc3)c3ccccc3)OC(n3cnc4c(N)ncnc43)C2O1 (stereo not drawn), the growth inhibition was 89% (active).
In the case of O=[N+]([O-])c1cnc(F)c(Br)c1, the growth inhibition is reported as 99% (active).
In the case of C=C(C#N)C(=O)OCC(CC)CC.C=C(C#N)C(=O)OCC(CC)CC.CS(C)=O.CS(C)=O.Nc1c(N=Nc2ccc(-c3ccc(N=Nc4cc(S(=O)(=O)[O-])c5ccccc5c4N)cc3)cc2)cc(S(=O)(=O)[O-])c2ccccc12.[Pt+2], the growth inhibition is reported as 98% (active).
With CCCCCCCCCCS(=O)(=O)Nc1ccc(C(=O)NN)cc1 the growth inhibition was 80% (active).
Compound COC(=O)c1ccc(C)cc1CC1Cc2cc(C)ccc2C1=O (stereo not drawn) has a growth inhibition of 53%.
CCCCCOCC(=O)OC showed a growth inhibition of 0%.
In the case of COc1ccc(C2c3cc4c(cc3OC(N3CCOCC3)C2C)OCO4)c(OC)c1 (stereo not drawn), the growth inhibition is reported as 99% (active).
In the case of COC1/C=C\OC2(C)Oc3c(C)c(O)c4c(c3C2=O)C2=NC(C)(C)N(c3ccccc3)C2=C(NC(=O)/C(C)=C\C=C\C(C)C(O)C(C)C(O)C(C)C(OC(C)=O)C1C)C4=O (stereo not drawn), the growth inhibition is reported as 91% (active).
Compound C/C(=C/C(=O)N1c2ccccc2CC1c1c[nH]c2ccccc12)C(=O)O (stereo not drawn) has a growth inhibition of 8%.
With CSc1nc(C)c(C(=O)CCN2CCOCC2)s1 the growth inhibition was 89% (active).
Compound Cn1c(=S)c2[nH]c(=S)[nH]c2n(C)c1=O has a growth inhibition of 47%.
For CC(C)CCC(C)(C)c1cc(O)ccc1O, the growth inhibition was 92% (active).
Compound CCc1c(-c2ccccc2)c(CN2CCCCC2)c2ccccn12 has a growth inhibition of 26%.
For Clc1ccc(CN2COc3c(ccc4cccnc34)C2)c(Cl)c1, the growth inhibition was 98% (active).
Cc1[nH]c2ccccc2c1/C=C1/CCCCCCC1=O showed a growth inhibition of 24%.
In the case of CCOC(=O)c1ccc(NC(=O)O/N=C(/Cl)CC)cc1, the growth inhibition is reported as 51%.
COC1OC(COC(=O)c2ccccc2)CC1F (stereo not drawn) showed a growth inhibition of -2%.

Same assay, conditions: S. cerevisiae cln2 rad14 strain, at 50.0 µM, active compounds read high
Work on NC1=NC2=C(CCCC2)C(c2cccs2)S1 (stereo not drawn) yielded a growth inhibition of 37%.
For CCC(C)(C)NCCCCCNc1cc(OC)cc2cccnc12, the growth inhibition was 21.4%.
In the case of C/C(=N\NC(=S)Nc1ccc([N+](=O)[O-])cc1)c1nc2ncccc2[nH]1, the growth inhibition is reported as 67.2%.
For COC(=O)c1ccc(SCC(=O)c2ccc([N+](=O)[O-])o2)cc1, the growth inhibition was 95.3% (active).
With CCCCCCCCCCCC(=O)OCCOP(=O)(OCC)OCC the growth inhibition was 74.7% (active).
With COc1cccc2c1S(=O)(=O)C(c1ccccc1)=CC2=O the growth inhibition was 98.7% (active).
Work on CC(C)(C)c1ccc(-n2c3nc(=O)n(-c4ccccc4C(F)(F)F)c(=O)c-3cc3ccccc32)cc1 yielded a growth inhibition of 60.5%.
For CCOC(=O)c1cc(C)ccc1-c1ccc(C)cc1C(=O)OCC, the growth inhibition was 3.55%.
In the case of NC(=O)C1C(=O)c2cccc3c2C1(Br)C(Br)CCC3 (stereo not drawn), the growth inhibition is reported as 98.8% (active).
With COC(=O)/C(=C/C=C(c1ccccc1)c1ccccc1)N(C(C)=O)C(C)=O the growth inhibition was 99.4% (active).
For Cc1ccc(C2COc3cc(O)c(O)cc3C2)cc1 (stereo not drawn), the growth inhibition was 96.2% (active).
For COc1cc(C2=NCCO2)cc(OC)c1OC, the growth inhibition was 61.9%.
In the case of O=C1c2cccc3cc([N+](=O)[O-])cc(c23)C(=O)N1O, the growth inhibition is reported as 32.4%.
CCOc1ccccc1C(=O)Oc1cccc(C)c1 gave a growth inhibition of -5.2%.
With CCNc1cc(N)[n+](CC)c2n[nH]c(/N=C/c3cc(Cl)cc(Cl)c3O)c12 the growth inhibition was 79.9% (active).
With CC(=O)OC1=Cc2ccccc2C(c2ccccc2)c2ccccc21 (stereo not drawn) the growth inhibition was 10.7%.
For CCOC(=O)c1[nH]c(Br)c(-c2ccc(OC)c(OC)c2)c1Br, the growth inhibition was 88.8% (active).
In the case of C#C[C@]1(OC(C)=O)CC[C@H]2[C@@H]3CCC4=CC(=O)CC[C@@H]4[C@H]3CC[C@@]21C, the growth inhibition is reported as 89.7% (active).
For COc1ccc(CC2=CC(=O)C(=O)C=C2C)cc1, the growth inhibition was 11.2%.
With O=C(O)CCC/C(=N\Nc1ccccc1)C(=O)O the growth inhibition was 97.4% (active).
With S=c1[nH]c2ccc(Br)cc2c(=S)n1-c1ccccc1 the growth inhibition was 88% (active).
In the case of CC1(C)OC2C(COC(c3ccccc3)(c3ccccc3)c3ccccc3)OC(n3cnc4c(N)ncnc43)C2O1 (stereo not drawn), the growth inhibition is reported as 72.5% (active).
With O=[N+]([O-])c1cnc(F)c(Br)c1 the growth inhibition was 98.7% (active).
For C=C(C#N)C(=O)OCC(CC)CC.C=C(C#N)C(=O)OCC(CC)CC.CS(C)=O.CS(C)=O.Nc1c(N=Nc2ccc(-c3ccc(N=Nc4cc(S(=O)(=O)[O-])c5ccccc5c4N)cc3)cc2)cc(S(=O)(=O)[O-])c2ccccc12.[Pt+2], the growth inhibition was 95.8% (active).
With CCCCCCCCCCS(=O)(=O)Nc1ccc(C(=O)NN)cc1 the growth inhibition was 91% (active).
In the case of CC(=O)OCC(OC(C)=O)C(OC(C)=O)C(OC(C)=O)C(COC(C)=O)OC(C)=O (stereo not drawn), the growth inhibition is reported as -30.3% and -21.9% and -0.1%.
For COC(=O)c1ccc(C)cc1CC1Cc2cc(C)ccc2C1=O (stereo not drawn), the growth inhibition was 71.8% (active).
CCCCCOCC(=O)OC gave a growth inhibition of 44.2%.
In the case of COc1ccc(C2c3cc4c(cc3OC(N3CCOCC3)C2C)OCO4)c(OC)c1 (stereo not drawn), the growth inhibition is reported as 73.2% (active).
COC1/C=C\OC2(C)Oc3c(C)c(O)c4c(c3C2=O)C2=NC(C)(C)N(c3ccccc3)C2=C(NC(=O)/C(C)=C\C=C\C(C)C(O)C(C)C(O)C(C)C(OC(C)=O)C1C)C4=O (stereo not drawn) showed a growth inhibition of 39.9%.
Work on C/C(=C/C(=O)N1c2ccccc2CC1c1c[nH]c2ccccc12)C(=O)O (stereo not drawn) yielded a growth inhibition of -0.65%.
With CSc1nc(C)c(C(=O)CCN2CCOCC2)s1 the growth inhibition was 93% (active).
In the case of Cn1c(=S)c2[nH]c(=S)[nH]c2n(C)c1=O, the growth inhibition is reported as 80.3% (active).
In the case of OCC(O)C(O)C(O)C(O)C(SCc1ccccc1)SCc1ccccc1 (stereo not drawn), the growth inhibition is reported as -9.4% and -3.35% and -11.2%.
With CC(C)CCC(C)(C)c1cc(O)ccc1O the growth inhibition was 87.5% (active).
With CCc1c(-c2ccccc2)c(CN2CCCCC2)c2ccccn12 the growth inhibition was -20%.
In the case of Clc1ccc(CN2COc3c(ccc4cccnc34)C2)c(Cl)c1, the growth inhibition is reported as 97.7% (active).
In the case of Cc1[nH]c2ccccc2c1/C=C1/CCCCCCC1=O, the growth inhibition is reported as 91.6% (active).
In the case of CCOC(=O)c1ccc(NC(=O)O/N=C(/Cl)CC)cc1, the growth inhibition is reported as 64.8%.
For COC1OC(COC(=O)c2ccccc2)CC1F (stereo not drawn), the growth inhibition was 91.8% (active).
